Measured values as given in PubChem BioAssay (NCI).
About 83,000 compounds went through this panel and 20% of them were active in at least one assay; those are over-represented in the sample as a whole.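 Plates (96-well) were seeded with cells, treated with compound at one concentration, and incubated for 48 hours before percent growth was determined.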 Values without a mark were called inactive. Activity calls are given as the source filed them. Rule for the calls: active = growth percent below 10; inactive = the rest.

Test system: HL-60(TB) leukemia
Test: NCI-60 one-dose screen, 48 h (100 = growth as untreated, 0 = no growth, -100 = all killed)
Details: 10 µM unless noted

Compound | growth
CCCCCCCCCC[N+](C)(C)C | -6.93% (active)
CCCCCCCCCCN=C(N)N=C(N)N | 1.55% (active)
C=C1C(=O)O[C@H]2[C@H]1CC/C(Cn1cc(-c3cc(C)c(C)cc3C)nn1)=C\CC[C@@]1(C)O[C@@H]21 | -9.09% (active)
C/C(=N\NC(=O)CSc1nc2ccccc2c(=O)n1Cc1ccc(S(N)(=O)=O)cc1)c1ccc(F)cc1 | 101%
CCOC(=O)C(C(C)=O)c1nc2sc3cc(Cl)ccc3n2c(=N)c1C#N (stereo not given) | 115%
CCN(CC)CCOc1nc2ccc(OC)cc2c2c1-c1ccc(OC)cc1C2=O | 19.2%
ClC1=C(Cl)C(Cl)=C(Cl)C1=C/C=C/c1ccccc1 | -45.5% (active)
CN(C)CCCN(Cc1ccccc1O)C(=S)Nc1ccc(Cl)cc1 | 103%
COc1ccc(-c2ccc(-c3ccc(C(=N)N)nc3)s2)cc1Cl | -48.7% (active)
O=S(=O)(NCCCNc1nccc(-c2c(-c3cccc(F)c3)nc3sccn23)n1)c1cccc(F)c1 | 40.5%
C=C1C(=O)O[C@H]2[C@H]1CC/C(COC(=O)c1ccccc1)=C\CC[C@@]1(C)O[C@@H]21 | -59.5% (active)
CC(=O)Nc1ccc(CC#N)cc1Br | 123%
CC(=O)NCCSC(=O)C(=O)SCCNC(C)=O | 83.6%
O=C(Nc1ccc(CO)cc1)c1ccccc1Nc1ccnc(C(F)(F)F)c1 | 98.3%
CCN1CCN(C(=O)[C@]23CCC(C)(C)C[C@@H]2C2=CC[C@@H]4[C@@]5(C)C/C(=C/c6cccnc6)C(=O)C(C)(C)[C@@H]5CC[C@@]4(C)[C@]2(C)CC3)CC1 | -37.3% (active)
CCc1nc2cc(F)c(/C=C/C(=O)NO)cc2c(=O)n1CCc1ccccc1 | 0.13% (active)
COc1ccc(/C=C(\c2cc(OC)c(OC)c(OC)c2)c2nnc(-c3cccs3)o2)cc1 | 92%
CC1(C)Oc2cc3oc(=O)ccc3cc2C[C@@H]1OCCOS(=O)(=O)c1ccc(C#N)cc1 | 100%
Cc1ccc(N2C3c4ccccc4N(S(=O)(=O)c4ccc(C)cc4)C2c2ccccc2N3S(=O)(=O)c2ccc(C)cc2)cc1 | 80.5%
O=c1c2c(=NCCCN3CCCC3)cc3c(=O)n(CCCN4CCCC4)c(=O)c4c(NCCCN5CCCC5)cc(c(O)n1CCCN1CCCC1)c2c4-3 | 29.9%

Compound | growth
Cc1ccc2[nH]c(=O)cc(-n3nncc3COc3ccc(C=O)cc3)c2c1 | 107%
COc1cc2c(=O)n(CCN)c3c4cc5c(cc4ccc3c2cc1OC)OCO5 | -64.9% (active)
CCOC(=O)N1CCc2c(sc3c2C(=O)N[C@H](c2ccc(OC)cc2)N3)C1 | 99.8%
Cn1nc(C(C)(C)C)cc1NC(=O)Cc1ccc(/C=C2\C(=O)Nc3ccccc32)cc1 | 48.2%
COc1ccc(CC(C)=C(c2ccc(OCCN(C)C)cc2)c2ccc(OCCN(C)C)cc2)cc1 | 41.3%
CCN(CC)c1ccc2nc3c4ccccc4c(=O)cc-3n(-c3ccccc3)c2c1 | -26.7% (active)
O=C(NCCCN1CCC(N2CCCCC2)CC1)C1=Cc2cc(Br)ccc2OC1 | 36.3%
COc1ccc(CCN(CC(=O)N(CC(N)=O)C2CCC[C@@H]2OCc2ccccc2)C(=O)CN(C(=O)CN(CCc2ccc(Cl)cc2)C(=O)CN(C(=O)CN(C)Cc2ccccc2F)[C@H](C)C2CCCCC2)[C@H](C)C2CCCCC2)cc1OC (stereo not given in full) | -24.4% (active)
C1CCC(N2CN3c4nonc4N4CN(C5CCCCC5)CN5c6nonc6N(C2)C3C45)CC1 (stereo not given) | 100%
O=c1cc(-c2ccccc2)nc(SCc2nc3cc(Cl)c(Cl)cc3[nH]2)[nH]1 | 101%
COc1nc(=O)n(C2C=CC(=O)O2)cc1F (stereo not given) | 1.27% (active)
COc1cc2c(cc1-c1c(C)noc1C)ncc1nc(C3CCOCC3)n(C3CCC(OC(F)F)CC3)c12 (stereo not given) | 7.23% (active)
N#CC1=CC2CN(Cc3ccccc3)C1C1C(=O)N(c3ccccc3)C(=O)C21 (stereo not given) | 76%
COc1ccc(/C(C)=N/NC(=O)CSc2nc3ccccc3c(=O)n2Cc2ccc(S(N)(=O)=O)cc2)c(OC)c1 | 102%
COc1ccc(-c2cc(-c3ccccc3)nc(SCCCC(=O)NO)n2)cc1OC | -12.2% (active)
CSc1nc(-c2ccco2)c(C#N)c(=O)n1C | 95.9%
COCCOc1cc2ncnc(N3CCN(c4cc(S(C)(=O)=O)c(C)cc4Cl)CC3)c2cc1OCCOC | 97.4%
Cc1cccc(C)c1NC(=O)CSC(=S)N1CCN(CCOCCO)CC1 | 88.7%
CCC1(c2ccccc2)Oc2ccccc2-n2c(C#N)c3ccccc3c2C1=O (stereo not given) | 92.8%
CC(=O)Oc1ccc(/C(=C(\C)c2ccc(Cl)cc2)c2ccc(OCCN3CCCCC3)cc2)cc1 | 27.4%
